Consider 24 compounds from PubChem BioAssay (NCI).

Structures are written as SMILES. Compounds without any hit were thinned out: in the full panel of roughly 83,000, 20% have a hit.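 96-well plates, one dose, 48 hours. Percent growth reported; active if below 10.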 Unmarked numbers belong to inactive results. Activity calls are given as the source filed them.

Among the test systems are BT-549 breast; MDA-MB-435 melanoma; SW-620 colon; MCF7 breast; HCT-116 colon; HCC-2998 colon; KM12 colon.
Experiment in all cases: NCI-60 one-dose screen, 48 h (100 = growth as untreated, 0 = no growth, -100 = all killed)
What all share (conditions): 10 µM unless noted

Take `O=C(O)CCCCCN1C(=O)/C(=C/c2ccc(O)c(O)c2)SC1=S`: the growth was 101% in the assay on BT-549 breast; 103% in the assay on MDA-MB-435 melanoma; 111% in the assay with SW-620 colon; 90.5% in the assay with MCF7 breast; 105% with HCT-116 colon; 115% in the assay on HCC-2998 colon. For the same compound, in the assay with KM12 colon, the growth was 105%.

For `Cn1cc(-c2cc(N)n3nc(-c4cn(C)c5ccc(F)cc45)cc3n2)c2cc(F)ccc21`, the growth with BT-549 breast was 77.5%; with MDA-MB-435 melanoma it was 5.54% (active); in the assay with SW-620 colon, -36.6% (active); in the assay on MCF7 breast it was 10%; in the assay on HCT-116 colon, -92.8% (active); with HCC-2998 colon it was 1.23% (active). In the assay on KM12 colon, the growth is 6.56% (active).

In the case of `COc1ccc(/C=C/C(=O)c2ccc(NC(=O)CSc3nnc(-c4ccc5nc(-c6ccc(Cl)cc6)[nH]c5c4)o3)cc2)cc1`, the growth was 85% in the assay with BT-549 breast; 98.1% in the assay on MDA-MB-435 melanoma; 106% in the assay with SW-620 colon; 79.7% with MCF7 breast; 93.4% in the assay on HCT-116 colon; 118% in the assay on HCC-2998 colon.

For `[Cl][Ru].c1ccc(-c2cccc(-c3ccccn3)n2)nc1.c1ccc(-c2ccnc3c2ccc2c(-c4ccccc4)ccnc23)cc1`, the growth in the assay with BT-549 breast was 7.88% (active); with MDA-MB-435 melanoma, 10.5%; in the assay with SW-620 colon, 40.2%; with MCF7 breast, 9.54% (active); in the assay on HCT-116 colon it was 36.9%; with HCC-2998 colon it was 31.3%. The growth in the assay on KM12 colon was 8.28% (active).

Consider `N#Cc1ccc(C(=O)CSc2nc(Nc3ccc(S(N)(=O)=O)cc3)c3ccccc3n2)cc1`, for which the growth was 111% in the assay with BT-549 breast; 108% with MDA-MB-435 melanoma; 103% with SW-620 colon; 98.6% in the assay with MCF7 breast; 100% in the assay on HCT-116 colon; 119% in the assay with HCC-2998 colon. Moreover, the growth in the assay on KM12 colon was 107%.

As to `COc1cc(-c2nc3ccc(-c4nnc(SCC(=O)Nc5ccc(C(=O)/C=C/c6ccc(Cl)cc6)cc5)o4)cc3[nH]2)cc(OC)c1OC`, the growth was 84.4% with BT-549 breast; 99% with MDA-MB-435 melanoma; 100% in the assay on SW-620 colon; 59.1% in the assay on MCF7 breast; 81.5% with HCT-116 colon; 120% in the assay on HCC-2998 colon. For the same compound, in the assay with KM12 colon, the growth was 90.9%.

Regarding `COc1ccc2[nH]cc(-c3cc(N)n4nc(-c5c[nH]c6ccc(OC)cc56)cc4n3)c2c1`, the growth in the assay on BT-549 breast is 105%; in the assay on MDA-MB-435 melanoma, -81.4% (active); in the assay on SW-620 colon it was -16% (active); in the assay with MCF7 breast, 2.38% (active); in the assay on HCT-116 colon it was -88.2% (active); with HCC-2998 colon it was -4.06% (active). The growth in the assay with KM12 colon was -37.8% (active).

With `CN(C)S(=O)(=O)c1oc(-c2ccccc2)nc1C#N`, the growth in the assay with BT-549 breast is 64.4%; in the assay with MDA-MB-435 melanoma it was 78.9%; in the assay on SW-620 colon, 0.559% (active); in the assay with MCF7 breast, 39.4%; with HCT-116 colon, 61.3%; with HCC-2998 colon it was 108%. In addition, the growth in the assay with KM12 colon is 92.9%.

As for `COc1ccc(/C=N/NC(=O)c2[nH]c3ccc(Br)cc3c2-c2ccccc2)o1`, the growth with BT-549 breast was -15.5% (active); with MDA-MB-435 melanoma, -16.9% (active); with SW-620 colon it was 21.6%; in the assay on MCF7 breast it was 9.83% (active); with HCT-116 colon, -18.8% (active); with HCC-2998 colon, 21.3%. Moreover, the growth in the assay with KM12 colon was 6.83% (active).

On to `c1ccc(CNc2ncnc3ccc(-c4cnc5[nH]ncc5c4)cc23)cc1`, for which the growth with BT-549 breast is 62.2%; in the assay with MDA-MB-435 melanoma, 86.9%; in the assay on SW-620 colon, 72.9%; in the assay with MCF7 breast, 30.3%; in the assay on HCT-116 colon it was 80.1%; in the assay on HCC-2998 colon, 83.6%. In addition, in the assay on KM12 colon, the growth is 84.9%.

Turning to `CN(C)CCCNc1c2ccc(Cl)cc2nc2c1oc1ccc(Cl)cc12`, the growth was 79.9% in the assay on BT-549 breast; -74.3% (active) in the assay with MDA-MB-435 melanoma; -79% (active) in the assay on SW-620 colon; -76.4% (active) in the assay with MCF7 breast; -93.7% (active) with HCT-116 colon; -85.1% (active) with HCC-2998 colon. In addition, the growth in the assay on KM12 colon is -56.3% (active).

In the case of `COc1ccc(C(=O)/C=C/c2ccc(OCc3ccc(C)cc3)c(OC)c2)cc1OC`, the growth is 73.2% in the assay on BT-549 breast; 82.6% in the assay on MDA-MB-435 melanoma; 45.5% in the assay with SW-620 colon; 25.9% with MCF7 breast; 25.3% with HCT-116 colon; 91.1% in the assay on HCC-2998 colon. Also, the growth in the assay on KM12 colon is 51.5%.

For `OC1CCN(CCCOc2c3ccccc3nc3c2oc2ccccc23)CC1`, the growth in the assay with BT-549 breast is 7.19% (active); in the assay with MDA-MB-435 melanoma it was -10.5% (active); in the assay on SW-620 colon, 1.37% (active); with MCF7 breast, 0.978% (active); with HCT-116 colon, 3.79% (active); in the assay with HCC-2998 colon, -12.4% (active). Also, in the assay with KM12 colon, the growth is 5.22% (active).

As for `COc1cc(/C=C/C(=O)c2cc(OC)c(OC)c(OC)c2)ccc1Oc1nc(NCCO)nc(N2CCOCC2)n1`, the growth in the assay on BT-549 breast was -25.1% (active); in the assay with MDA-MB-435 melanoma it was 4.93% (active); with SW-620 colon it was -33.6% (active); in the assay on MCF7 breast, 8.4% (active); in the assay on HCT-116 colon, -79.3% (active); in the assay on HCC-2998 colon, -17.5% (active). Moreover, the growth with KM12 colon is -44.6% (active).

As for `Clc1ccc2c(NCCCn3ccnc3)c3oc4ccc(Cl)cc4c3nc2c1`, the growth in the assay on BT-549 breast is 88.1%; in the assay with MDA-MB-435 melanoma, 86.2%; in the assay on SW-620 colon it was 57%; in the assay with MCF7 breast it was 53.8%; in the assay with HCT-116 colon, 81%; in the assay with HCC-2998 colon it was 79%. The growth in the assay on KM12 colon is 87.6%.

As to `C/C(=N/NC(N)=S)c1ccc(Nc2nc(SCC(C)C)nc(-c3ccc(F)cc3)c2C#N)cc1`, the growth is 55.8% with BT-549 breast; 13.1% in the assay with MDA-MB-435 melanoma; 4.45% (active) with SW-620 colon; 0.17% (active) in the assay on MCF7 breast; 3.84% (active) in the assay with HCT-116 colon; 34.8% in the assay on HCC-2998 colon. In the assay with KM12 colon, the growth was 23.5%.

As to `COc1cccc(COc2ccc(/C=C3/C(=O)Nc4cc(Cl)ccc43)cc2)c1`, the growth with BT-549 breast was 106%; with MDA-MB-435 melanoma, 99.9%; in the assay on SW-620 colon, 97.5%; in the assay on MCF7 breast, 70.7%; in the assay on HCT-116 colon it was 93.7%; with HCC-2998 colon, 102%. The growth with KM12 colon is 97.1%.

Regarding `Cc1ccc2ccc3ccc(C)nc3c2n1.Cc1ccc2ccc3ccc(C)nc3c2n1.Oc1c(Cl)cc(Cl)c2ccc(CN3CCCCC3)nc12.[Ru]`, the growth with BT-549 breast is -95.8% (active); in the assay on MDA-MB-435 melanoma it was -90.5% (active); in the assay on SW-620 colon, -40% (active); in the assay with MCF7 breast, -75.1% (active); in the assay with HCT-116 colon, -92% (active); in the assay on HCC-2998 colon, -90.1% (active). In addition, the growth in the assay with KM12 colon was -73.9% (active).

For `O=C(c1ccc(O)cc1)C1[C@H](c2ccc(Cl)cc2)[C@@H](c2ccccc2)NC12C(=O)Nc1ccc(Cl)cc12` (some centres not stated), the growth in the assay with BT-549 breast was 77.3%; with MDA-MB-435 melanoma, 39.6%; with SW-620 colon, 40.5%; with MCF7 breast, 9.87% (active); in the assay on HCT-116 colon it was 14.5%; in the assay on HCC-2998 colon it was 18%. In the assay with KM12 colon, the growth was 24.4%.

`Cc1c(NC(=O)CSc2nc3sc4c(c3c(=O)n2-c2ccc(Cl)cc2)CCCC4)c(=O)n(-c2ccccc2)n1C`: the growth was 93.2% with BT-549 breast; 88.3% with MDA-MB-435 melanoma; 90.6% in the assay on SW-620 colon; 77.3% in the assay with MCF7 breast; 107% in the assay on HCT-116 colon; 110% in the assay on HCC-2998 colon. Further, in the assay with KM12 colon, the growth is 98.7%.

Consider `Fc1ccc(-c2cc3nc(C(Cl)Cl)nc(-c4ccc(Cl)cc4)n3n2)cc1`, for which the growth with BT-549 breast was 72.4%; with MDA-MB-435 melanoma, 25.8%; with SW-620 colon it was -13.1% (active); with MCF7 breast, 16.5%; with HCT-116 colon, 11.7%; in the assay with HCC-2998 colon, -60.4% (active). Further, the growth in the assay with KM12 colon is -17.1% (active).

As for `C=CCn1c(SCC(=O)c2ccccc2)nnc1-c1c[nH]c2ccccc12`, the growth is 109% with BT-549 breast; 105% in the assay with MDA-MB-435 melanoma; 96.1% in the assay with SW-620 colon; 97.2% with MCF7 breast; 97.5% in the assay with HCT-116 colon; 111% with HCC-2998 colon. In addition, the growth in the assay with KM12 colon is 112%.

Regarding `Nc1nc(N)c2c(n1)NC(c1ccc(F)cc1)CC(c1ccc(Nc3nc(NCCO)nc(Nc4ccc(Cl)cc4)n3)cc1)=N2` (configuration not stated), the growth in the assay on BT-549 breast was 42.7%; in the assay with MDA-MB-435 melanoma, -71.4% (active); in the assay with SW-620 colon, -52.8% (active); with MCF7 breast, -66.5% (active); in the assay on HCT-116 colon, -67.4% (active); with HCC-2998 colon, -80.4% (active). In the assay with KM12 colon, the growth was -16.9% (active).

Regarding `O=C1Nc2cc(Cl)ccc2/C1=C\c1ccc(OCc2ccc(Br)cc2F)cc1`, the growth is -69.3% (active) in the assay on BT-549 breast; -37.7% (active) in the assay on MDA-MB-435 melanoma; -49.7% (active) in the assay on SW-620 colon; 9.35% (active) in the assay on MCF7 breast; -95% (active) with HCT-116 colon; 17% in the assay with HCC-2998 colon. Besides, the growth in the assay on KM12 colon is -31.9% (active).
